Data from PubChem BioAssay (NCI).
Compounds without any hit were thinned out: in the full panel of roughly 79,000, 15% have a hit. Unmarked numbers belong to inactive results. Calls of active or inactive are those of the source. No stated cut-off is given here; in the data, active means growth inhibition above about 70%; inactive means the rest.

Columns and labels:
[1] = NCI Yeast Anticancer Drug Screen. Data for the rad50 strain (AID 155);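 further: 0% = growth of vehicle-only cultures of the same strain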; conditions: S. cerevisiae rad50 strain growth inhibition; at 50.0 µM; stronger effect = higher value
How it was run: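 Compounds were tested on a yeast strain with an engineered DNA damage repair alteration; the reported value is growth inhibition normalised to vehicle treatment.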

[2] = NCI Yeast Anticancer Drug Screen. Data for the mec2-1 strain (AID 157); conditions: S. cerevisiae mec2-1 strain, at 50.0 µM, stronger effect = higher value
How it was run: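 Mutant yeast (mec2-1) grown with compound; growth inhibition relative to vehicle control reported.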

[3] = NCI Yeast Anticancer Drug Screen. Data for the sgs1 mgt1 strain (AID 161);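 further: 0% = growth of cultures given vehicle only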; conditions: S. cerevisiae sgs1 mgt1 strain, at 50.0 µM, stronger effect = higher value
How it was run: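 Yeast cells carrying a defined DNA-repair defect were exposed to test compounds. Growth inhibition was measured relative to vehicle-treated controls.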

[4] = NCI Yeast Anticancer Drug Screen. Data for the cln2 rad14 strain (AID 165);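 further: 0% = growth equal to vehicle treated cultures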; conditions: S. cerevisiae cln2 rad14 strain, at 50.0 µM, stronger effect = higher value
How it was run: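 Readout is yeast growth inhibition versus vehicle-treated controls, using a strain with cln2 and rad14 alterations exposed to compound.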

[5] = NCI Yeast Anticancer Drug Screen. Data for the bub3 strain (AID 167); conditions: S. cerevisiae bub3 mutant strain, at 50.0 µM, stronger effect = higher value
How it was run: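 Growth of a checkpoint-deficient yeast mutant is measured after compound exposure. Values represent inhibition relative to vehicle.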

[6] = NCI Yeast Anticancer Drug Screen. Data for the mlh1 rad18 strain (AID 175); conditions: S. cerevisiae mlh1 rad18 strain growth inhibition; at 50.0 µM; stronger effect = higher value
How it was run: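 Genetically defined yeast (DNA repair-deficient) exposed to compounds; growth inhibition determined relative to vehicle.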

SMILES | growth inhibition [1] | growth inhibition [2] | growth inhibition [3] | growth inhibition [4] | growth inhibition [5] | growth inhibition [6]
O=C(Cc1ccccc1)c1ccc(N2CCOCC2)cc1 | 21.5% | -19.2% | 11.5% | 13.2% | 26.1% | 25.7%
NC(N)=NS(=O)(=O)c1ccc(Nc2c3ccccc3nc3c(C(=O)Nc4ccc(S(N)(=O)=O)cc4)ccc(Cl)c23)cc1 | -8.55% | -2.1% | -2.75% | 29.8% | -2.25% | 7.85%
CCOC(=Nc1cccc2ccccc12)Nc1cccc2ccccc12 | -5.9% | -6.95% | -8.6% | -25.2% | -15.8% | -6.65%
COC(=O)C(O)c1ccc(C(C)C)cc1 (stereo not drawn) | -34.5% | -18.6% | -13.9% | -33.2% | -26.4% | -9.2%
CC(=O)C1(SCCO)CCC2C3CCC4=CC(=O)CCC4(C)C3CCC21C (stereo not drawn) | 91.8% (active) | 69.8% | 97% (active) | -3.35% | 41.1% | 77.2% (active)
Cc1c2oc3c(C)ccc(C(=O)NCCN4CCOCC4)c3nc-2c(C(=O)NCCN2CCOCC2)c(N)c1=O | -8.1% | 29.6% | 37.5% | -26.5% | 38.9% | 15.8%
N#CC/C(C#N)=C/OC(=O)c1ccc(Cl)cc1 | 12.2% | -4.5% | -13.3% | -33.5% | -17.9% | -7.15%
Cc1ccc(C)c2nc3c(C)ccc(C)c3cc12 | 22.5% | 1.4% | 13% | -25.9% | -0.45% | 14.3%
OCC(O)COc1ccccc1F (stereo not drawn) | 11.5% | -6.35% | -11.2% | -13.2% | -7.5% | 10.8%
O=CC(=C\c1cccs1)/C(C=O)=C\c1cccs1 | 99.3% (active) | 99.5% (active) | 99.5% (active) | 99.1% (active) | 99.4% (active) | 88.5% (active)
C=CN1C(=O)NC2(CCCCC2)C1=O | -33.8% | -40% | -40.4% | 7.55% | -10.3% | -25.6%
Cc1c(CO)[n+](=O)c2ccccc2n1[O-] | 30.4% | 12.6% | 0.45% | -22.6% | 3.4% | 21.7%
Cn1c(=O)n(C2(C)CSC2)c2ccccc21 | -27.2% | -14.6% | -46.1% | -3.95% | -3.35% | -33.9%
CCN(CC)C1=CC(=O)OC1OC (stereo not drawn) | -9.65% | 12.5% | 2% | 8.1% | 3.05% | -4.2%
O=c1oc2ccccc2c(O)c1C(c1cccc(C(c2c(O)c3ccccc3oc2=O)c2c(O)c3ccccc3oc2=O)c1)c1c(O)c2ccccc2oc1=O | 26.6% | 37.5% | -2.7% | -17.6% | -5.3% | 67.8%
O=C(O)c1ccc(CS(=O)(=O)c2ccccc2C(=O)O)cc1 | 9% | -0.6% | 2.05% | 15.8% | 5.6% | 20.2%
CC(C)C(C(=O)O)N(C)C(=O)c1cnc2ccccc2n1 (stereo not drawn) | 9.1% | -1.2% | -0.6% | 22.9% | 17.6% | -6.2%
COc1cc([C@H]2CC(=O)C[C@H](c3cc(OC)c(OC)c(OC)c3)C23C(=O)c2ccccc2C3=O)cc(OC)c1OC | -3% | 11.9% | -8.7% | 29.5% | 0.45% | 7%
CC(=O)NC1c2ccccc2-c2ccccc21 | -5.1% | 34.2% | -1.15% | 42% | 17.3% | 3.8%

SMILES | growth inhibition [1] | growth inhibition [2] | growth inhibition [3] | growth inhibition [4] | growth inhibition [5] | growth inhibition [6]
COc1ccc(N=Nc2c(-c3ccccc3)nn(C(=O)CC(=O)Nc3ccc(OC)cc3)c2-c2ccccc2)cc1 | -17% | -1.7% | -0.8% | -25.4% | 11.7% | -3.35%
CCCCCCCCC[N+]12CC[N+](CCCCCCCCC)(CC1)CC2 | 8.2% | 15.2% | -4.9% | 2.15% | 8.8% | 5.25%
S=C(SNC1CCCCC1)SNC1CCCCC1 | -65.5% | -14.2% | 4.25% | -13.4% | 9.35% | 6.25%
O=C(Cc1ccccc1)Nc1ccccc1Cl | -8.1% | 0.35% | 4.55% | 21.2% | 14.7% | 1.95%
COc1ccc(C23C(=O)c4ccccc4N2O[C@H]2C(=O)N(c4ccccc4)C(=O)[C@H]23)cc1 (stereo partly drawn) | -22.2% | 20.1% | -36.5% | 7.9% | -30.6% | -21.1%
CCN(CC)CCC(=O)c1ccc(C)cc1 | -37.4% | -46.8% | -26.1% | 11.2% | 0.5% | -23.1%
Nc1ccc(S(=O)(=O)O)cc1 | -20.6% | 3.85% | 2.35% | -29.3% | -6.75% | -2.55%
COc1cc(C2=N/C(=C\C=C\c3ccccc3)C(=O)O2)cc(OC)c1OC | 16.8% | 16% | 21.9% | 18.9% | 18.8% | 16.9%
COc1cccc(CNc2ncnc3nc[nH]c23)c1 | 16.5% | 1.85% | 14.7% | 4% | -3.85% | 24.6%
COc1ccc(CC(NC(=O)OCc2ccccc2)C(=O)NC2C(CO)OC(n3cnc4c(N)ncnc43)C2O)cc1 (stereo not drawn) | 25.8% | -6% | 10.2% | 2.15% | -0.75% | -1.75%
CCCCC(=O)OCC(=O)[C@]1(O)Cc2c(O)c3c(c(O)c2[C@@H](OC2CC(NC(=O)C(F)(F)F)C(O)C(C)O2)C1)C(=O)c1c(OC)cccc1C3=O (stereo partly drawn) | 19.5% | 21.3% | 29.9% | 4.9% | 53% | 30.8%
Cc1ccccc1N=C(N)Nc1ccccc1 | 5.5% | -4.85% | -3.9% | -43.3% | -10.6% | -6.7%
CCCCCC(=O)OC(C)COc1ccccc1 (stereo not drawn) | 20.6% | 22.7% | 20.8% | -10.8% | 30.9% | 28.6%
CC(=O)c1c(Cl)cc(Cl)c(Cl)c1Cc1c(Cl)c(Cl)cc(Cl)c1C(C)=O | 9.5% | 9.8% | 7% | 18.2% | 5.95% | 9.55%
Cc1ccc(S(=O)(=O)N(CC(O)c2ccccc2)CC(O)c2ccccc2)cc1 (stereo not drawn) | -3.95% | -1.7% | -18.2% | 3.5% | 3.95% | -8%
O=[N+]([O-])c1ccccc1C(Nc1nncs1)Nc1nncs1 | 17.3% | 22.5% | 41.5% | -6.05% | -3.3% | 2.3%
COC(=O)C1C(=O)C=C(O)C2CCCCC21 (stereo not drawn) | 2.05% | -2.85% | -0.35% | -63% | -30.9% | 2.5%
CCSCCCSCCSCC | 58.5% | 46.5% | 57.5% | 43.7% | 63.5% | 56%
O=C([O-])[C+](C=Cc1cccc2ccccc12)C(=O)O | 9.05% | -5.4% | 8.35% | 5.35% | 3.35% | 31.3%
